Data reported in publication PMC4552634, “A New Set of Chemical Starting Points with Plasmodium falciparum Transmission-Blocking Potential for Antimalarial Drug Discovery” (PLoS ONE, 2015).
The whole screen tested about 13,000 compounds, of which about 3,200 (25%) showed an effect of 50% or more. Some of the results follow.

test system: P. falciparum stage V gametocytes; parameters: BacTiter-Glo ATP luminescence viability of purified stage V gametocytes in 384-well plates, per cent inhibition versus DMSO; details: 48 h, 5 µM; inhibitor

Row | Compound | % Inhibition [%]
1 | O=C(NCc1ccc(F)cc1)c1cnc(N2CCN(c3ccncc3)CC2)c(Cl)c1 [TCMDC-134627] | -0.3882
2 | Cc1cccc2nc(-c3ccc(-c4ccc(CNCc5cnn(-c6ccccc6)n5)cc4)s3)[nH]c12.O=C(O)C(F)(F)F [TCMDC-132967] | 11.48
3 | COc1cc(CNCCCNc2nc3ncccc3[nH]2)c2[nH]cc(Br)c2c1 [TCMDC-140259] | -28.64
4 | Cc1cc(N2CCCC2)nc(Nc2ccc(NC(=O)Nc3ccccc3)cc2)n1 [TCMDC-124705] | -12.69
5 | COc1ccc2ncc(Cl)c(CCN3CCC(NCc4ccc5c(n4)NC(=O)CS5)CC3)c2c1 [TCMDC-141807] | -3.776
6 | Cc1ccc(CNC(=O)[C@H](CC(C)C)Nc2cc(C)nc(NCc3ccccc3C)n2)cc1 [TCMDC-134910] | -39.78
7 | CCCCCN1CCC(NS(=O)(=O)c2ccc(C(=O)Nc3cccc(C(F)(F)F)c3)cc2)C1 (centres unmarked) [TCMDC-132771] | 83.46
8 | Cn1nccc1C(=O)NCCNCc1ccc(-c2cccc(-c3nc4cc(C(F)(F)F)ccc4[nH]3)c2)cc1.O=C(O)C(F)(F)F [TCMDC-133006] | -36.49
9 | CC(C)C[C@@H](NC(=O)OC(C)(C)C)C(=O)Nc1ccc(Cc2ccc(NC(=O)[C@@H](CC(C)C)NC(=O)OC(C)(C)C)cc2)cc1 [TCMDC-131869] | -46.99
10 | COc1cccc(OC2CCN(C(=O)c3ccc(-c4ccc(N5CCCC5=O)cc4C)cc3)CC2)c1 [TCMDC-136524] | 29.3
11 | COc1ccc(-c2nc(NC(=O)Cc3cccc(OC)c3)sc2C)cc1 [TCMDC-124331] | 95.1
12 | CCCC(=O)Nc1ccc(OCCCN(Cc2cccc(C(F)(F)F)c2)c2ccc(C#N)c(C(F)(F)F)c2)cc1 [TCMDC-135666] | 6.029
13 | Cc1c(-c2cccc(NC(=O)C(C)(C)Oc3ccc(Cl)cc3)c2)nc2ncccn12 [TCMDC-124460] | 51.92
14 | Cc1ccc(CNC(=O)c2cc3c(=O)n4cccc(C)c4nc3n(CCN3CCOCC3)c2=N)cc1 [TCMDC-125405] | 11.13
15 | COc1cccc(C(=O)NCc2cccs2)c1OCc1ccccc1 [TCMDC-141234] | 8.01
16 | CCCCOC(=O)NCCCC[C@H](NC(=O)OC(C)(C)C)C(=O)N[C@H](C(=O)OC(c1ccccc1)c1ccccc1)[C@H]1O[C@@H](n2ccc(=O)[nH]c2=O)[C@@H]2OC(C)(C)O[C@@H]21 [TCMDC-131947] | 9.174
17 | COC(=O)c1ccc(CC(C)NCC(O)c2ccc(C(O)CNC(C)Cc3ccc(C(=O)OC)cc3)cc2)cc1 (centres unmarked) [TCMDC-131545] | 100.9
18 | Clc1cc(Cl)cc(Nc2ccnc(Nc3cc(Cl)cc(Cl)c3)n2)c1 [TCMDC-134277] | -19.19
19 | COc1c(C2CCN(CCCCNC(=O)c3ccc(-c4ccc(C(F)(F)F)cc4)c(C(=O)OC(C)C)c3)CC2)ccc2c1CCCC2 [TCMDC-138744] | 32.47
20 | O=C(Nc1ccc(-c2ccc(-c3nc4ccccc4[nH]3)s2)cc1)Nc1ccsc1 [TCMDC-133219] | 69.14
21 | CCCC[C@H](NC(=O)O[C@H](COc1ccc(OCc2ccccc2)cc1)C(C)(C)C)C(=O)C(=O)Nc1ccn[nH]1 [TCMDC-138665] | 67.01
22 | Cc1cccc2nc(-c3ccc(-c4ccc(CNCC5CCCO5)cc4)cc3)[nH]c12.O=C(O)C(F)(F)F (stereo not drawn) [TCMDC-133093] | -8.859
23 | Cc1ccnc(-n2c(C)cc(C=C3SC(=Nc4ccccc4)N(Cc4ccco4)C3=O)c2C)c1 [TCMDC-125659] | -67.39

Row | Compound | % Inhibition [%]
24 | FC(F)(F)c1ccc2nc(-c3ccc(-c4cccc(CNCc5ccccc5)c4)cc3)[nH]c2c1 [TCMDC-132704] | 67.94
25 | COC(=O)c1ccccc1COc1ccc(CC2(NC(=O)[C@H](Nc3ccc(C#N)c4ccccc34)C(C)(C)C)CCCC2)cc1 [TCMDC-136783] | 21.91
26 | COc1c(C2CCN(CCCCNC(=O)c3cccc(-c4ccc(C(F)(F)F)cc4)c3)CC2)ccc2c1CCCC2 [TCMDC-138701] | 48.96
27 | CC(O)C1CCCCN1C(=O)c1ccc(-c2ccc(-c3nc4cc(F)ccc4[nH]3)cc2)cc1 (centres unmarked) [TCMDC-132338] | 65.53
28 | Cc1c(F)cc(C(=O)NC2CC2)cc1-c1ccc2c(cnn2S(=O)(=O)c2ccc(Cl)s2)c1 [TCMDC-135232] | 32.9
29 | Cc1ccn2c(C(=O)N3CCN(c4cccc5c4nc(-c4ccoc4)n5Cc4ccccn4)CC3)c(C)nc2c1 [TCMDC-134556] | -25.5
30 | CCN(CCCN1CCCCC1)c1cc(C)nc(Nc2ccc(OC)cc2)n1 [TCMDC-132430] | -5.018
31 | CN1CCCN(Cc2ccc(-c3ccc(NC(=O)c4ccc(Cl)cc4)cc3)cc2)CC1 [TCMDC-132585] | -0.9433
32 | O=C(NCCN1CCCC1)c1cccc(-c2ccc(-c3nc4ccccc4[nH]3)cc2)c1 [TCMDC-132324] | -2.761
33 | CCN(CC)c1ccc(C=CC(=O)NCCN2CCC(N(C)C3CCCCC3C)CC2)cc1 (centres unmarked) [TCMDC-124445] | -34.59
34 | COc1cc2c(cc1OC)CN(CCCCc1ccc(NC(=O)c3cc(Cl)cc(Cl)c3)cc1)CC2 [TCMDC-138174] | -15.17
35 | CN1CCc2ccc(NC(=O)Nc3ccc(Cl)c(Cl)c3)cc2C1 [TCMDC-133728] | 0.1652
36 | CC1(C)N=C(N)N=C(N)N1OCCCc1ccc(Cl)cc1Cl [TCMDC-131692] | 4.93
37 | CC(=O)Oc1c(C2CCN(CCCCNC(=O)c3ccc(NC(=O)c4ccc(Cl)cc4)cc3)CC2)ccc2c1CCCC2 [TCMDC-138649] | 92.78
38 | Cc1cccc2[nH]c(-c3cccc(-c4ccc(NC(=O)c5cnc[nH]5)cc4)c3)nc12 [TCMDC-136937] | 92.2
39 | Cc1nc(/N=C(\N)NC(=O)NC2CCCCC2)nc2ccccc12 [TCMDC-123808] | 133.5
40 | O=C(/C=C/C=C/c1ccccc1)NCCCCCN1CCC(c2c[nH]c3ccccc23)CC1 [TCMDC-139216] | 106.6
41 | O=C(Nc1ccnc2ccccc12)NC1CCN(CCc2ccccc2)CC1 [TCMDC-139687] | 38.02
42 | FC(F)(F)c1cccc(Nc2nc(-c3ccccc3)nc3ncccc23)c1 [TCMDC-125597] | 73.35
43 | O[C@H]1[C@H](OCc2ccc(-c3ccccc3)cc2)CC[C@@H]1N1CCCCC1 [TCMDC-132078] | -8.021
44 | O=C(N[C@@H](Cc1ccccc1)C(=O)NCc1cccc2ccccc12)c1ccc(O)c(-c2ccc(Cl)c(Cl)c2)c1 [TCMDC-140877] | 23.34
45 | COc1ccc(-c2ccc(S(=O)(=O)Nc3cc4c(cc3OC(C)C)CCNCC4)cc2)cc1 [TCMDC-141481] | 37.39
46 | COc1cccc(NC(=O)Nc2ccc(Nc3nc(C)cc(N(C)C)n3)cc2)c1 [TCMDC-124959] | 26.66

Row | Compound | % Inhibition [%]
47 | COc1cccc(OC)c1OCCCON1C(N)=NC(N)=NC1(C)C [TCMDC-131731] | 5.866
48 | CCc1nc(N)nc(N)c1-c1cccc(Cl)c1 [TCMDC-137371] | -15
49 | CCCCCOc1ccc(C(=NC)N(CCCCC)CCCCC)c2ccccc12 [TCMDC-137703] | 109.8
50 | COc1ccc(NC(=O)Nc2cccc(-c3ccncc3)c2)cc1N1CCN(C)CC1 [TCMDC-139111] | 12.5
51 | CC[C@H](C)CNC(=O)c1ccnc(-c2cccc(CN3CCC(N4CCCC4)CC3)c2)c1 [TCMDC-134244] | 20.81
52 | CCOC(=O)c1ccc(NC(=O)N(Cc2ccc(-c3cccc(CN4CCNCC4)c3)cc2)C2CCN(Cc3ccccc3)CC2)cc1 [TCMDC-139636] | 111.5
53 | O=S(=O)(NCCN1CCCC1)c1ccc(-c2ccc(CNCc3ccccc3)cc2)s1 [TCMDC-132233] | 71.01
54 | O=C(CC1CCCC1)N(CC1CCN(Cc2ccc(C(F)(F)F)cc2)CC1)c1ccc(N2CCOCC2)c(F)c1 [TCMDC-135855] | 9.841
55 | Cc1ccc(-c2cncc(-c3cc(NC4CCN(Cc5ccccc5)CC4)nc(-c4ccccc4)n3)c2)cc1 [TCMDC-125588] | 17.17
56 | O=C(CCCC(=O)Nc1ccc(C2=NCCN2)cc1)Nc1ccc(C2=NCCN2)cc1 [TCMDC-138427] | -1.956
57 | Oc1ccc(CN2CCC(NCc3cccc(C(F)(F)F)c3)CC2)cc1 [TCMDC-141655] | -19.37
58 | Nc1ncc(-c2cc3ccccc3o2)c(N)n1 [TCMDC-137177] | 18.48
59 | CC1(C)N=C(N)N=C(N)N1OCc1cccc(C#N)c1 [TCMDC-124037] | -12.77
60 | CCCCNCCOc1ccc(-c2nc(-c3ccccc3)c(-c3ccccc3)[nH]2)cc1 [TCMDC-138053] | 74.26
61 | Clc1ncnc2scc(-c3ccc(Br)cc3)c12 [TCMDC-125318] | -35.26
62 | c1ccc2[nH]c(Nc3ccc(Nc4nc5ccccc5[nH]4)cc3)nc2c1 [TCMDC-131951] | -2.479
63 | COc1cncc(/C=C/c2cncc(C(=O)NCCc3ccc(Cl)cc3Cl)c2)c1 [TCMDC-134508] | -1.142
64 | Cc1cccc2[nH]c(-c3cccc(-c4ccc(NC(=O)C5CCCO5)cc4)c3)nc12 (centres unmarked) [TCMDC-136969] | -0.7596
65 | CCC(C)CN1CCC(N(C)c2cc(NC(=O)c3cccc(C)c3)ccn2)CC1 (centres unmarked) [TCMDC-134950] | -9.268
66 | COc1ccc(CCc2ccc(-c3c(C)[nH]c(C)c(Cl)c3=O)cc2)cc1 [TCMDC-135654] | 77.1
67 | CCCCSc1c(CNCCCCCCNCc2ccc3ccccc3c2SCCCC)ccc2ccccc12 [TCMDC-137825] | 112.9
68 | CCCn1cnc2cc(C(=O)Nc3ccc(-c4cccc(CN(C)C)c4)cc3)ccc2c1=O [TCMDC-132363] | 8.061
